# Results taken from PubChem BioAssay (Tox21).
# A number with no mark means an inactive call. Records with an inconclusive call do not appear. A call without a number means that no potency is given here. The source made the active and inactive calls. Unless noted, calls follow the shape of the dose curve; as a rule, active = well fitted curve in the direction sought with a large enough effect in the repeat runs; inconclusive = weak or mixed curves; inactive = no such curve, though single readings can be large; an effect the other way counts as inactive or inconclusive.
# Assays:
# [1] = qHTS RealTime-Glo MT Cell Viability Assay in HEK293 cells - 8 hour (AID 1224887); also: top concentration of the series differs between compounds; nearly all actives have a fitted effect of over 50% in size
# How it was run: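 Luminescence readout at each listed time point; HEK293, 600 cells/well, RealTime-Glo MT reagent added with cells; compounds pinned (23 nL in DMSO) after 5 h at 37 C; continuous culture at 37 C.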
# [2] = A CellTox Green Cytotoxicity Assay to monitor cytotoxicity in HEK293 cells - 16 hour (AID 1224888); also: nearly all actives have a fitted effect of over 35% in size
# How it was run: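 Read-out: fluorescence of a cell-impermeant cyanine dye staining DNA of dead cells, proportional to cytotoxicity. HEK293, 600 cells/well with reagent, compound (23 nL DMSO) added after 5 h; reads at 0, 8, 16, 24, 32, 40 h.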
# [3] = qHTS RealTime-Glo MT Cell Viability Assay in HepG2 cells - 0 hour (AID 1224889); also: nearly all actives have a fitted effect of over 50% in size
# How it was run: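 Cells + NanoLuc/prosubstrate dispensed (600 cells/well) → 5 h at 37 C/5% CO2 → compounds in DMSO transferred → 40 h incubation at 37 C, luminescence read at 0, 8, 16, 24, 32, 40 h.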
# [4] = A CellTox Green Cytotoxicity Assay to monitor cytotoxicity in HepG2 cells - 8 hour (AID 1224890); also: nearly all actives have a fitted effect of over 45% in size
# How it was run: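 HepG2, 600 cells/well premixed w/ CellTox Green; 5 h settle, 37 C/5% CO2; pintool cpd add (DMSO); 37 C, 40 h; fluorescence read at 0, 8, 16, 24, 32, 40 h.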
# [5] = qHTS assay to identify small molecule antagonists of the estrogen receptor alpha (ER-alpha) signaling pathway using the BG1 cell line in the presence of 0.1 nM 17-beta-estradiol - cell viability counter screen (AID 1259241); also: nearly all actives have a fitted effect of over 40% in size
# How it was run: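 Cells were plated and left 24 hr, compounds in DMSO were pinned in, 17beta-estradiol was added to 0.1 nM final, and after 22 hr CellTiter-Fluor reagent was added for 30 min before fluorescence was read.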
# [6] = qHTS assay to identify small molecule antagonists of the androgen receptor (AR) signaling pathway using the MDA cell line in the presence of 0.5 nM R1881 - cell viability counter screen (AID 1259242); also: nearly all actives have a fitted effect of over 45% in size
# How it was run: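 Live-cell protease fluorescence, CellTiter-Fluor, 30 min at 37C. Cells: MDA-kb2, 3,000/well, preincubated 5 hr. Compounds plus 0.5 nM R1881 final, 16 hr, 37C, 0% CO2.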
# [7] = molecular target: Estrogen receptor (Homo sapiens) (UniProt P03372); assay: qHTS assay to identify small molecule antagonists of the estrogen receptor alpha (ER-alpha) signaling pathway using the BG1 cell line in the presence of 0.1 nM 17-beta-estradiol (AID 1259244); also: nearly all actives have a fitted effect of over 50% in size
# Estrogen receptor (Homo sapiens), sequence (P03372 whole entry, looked up): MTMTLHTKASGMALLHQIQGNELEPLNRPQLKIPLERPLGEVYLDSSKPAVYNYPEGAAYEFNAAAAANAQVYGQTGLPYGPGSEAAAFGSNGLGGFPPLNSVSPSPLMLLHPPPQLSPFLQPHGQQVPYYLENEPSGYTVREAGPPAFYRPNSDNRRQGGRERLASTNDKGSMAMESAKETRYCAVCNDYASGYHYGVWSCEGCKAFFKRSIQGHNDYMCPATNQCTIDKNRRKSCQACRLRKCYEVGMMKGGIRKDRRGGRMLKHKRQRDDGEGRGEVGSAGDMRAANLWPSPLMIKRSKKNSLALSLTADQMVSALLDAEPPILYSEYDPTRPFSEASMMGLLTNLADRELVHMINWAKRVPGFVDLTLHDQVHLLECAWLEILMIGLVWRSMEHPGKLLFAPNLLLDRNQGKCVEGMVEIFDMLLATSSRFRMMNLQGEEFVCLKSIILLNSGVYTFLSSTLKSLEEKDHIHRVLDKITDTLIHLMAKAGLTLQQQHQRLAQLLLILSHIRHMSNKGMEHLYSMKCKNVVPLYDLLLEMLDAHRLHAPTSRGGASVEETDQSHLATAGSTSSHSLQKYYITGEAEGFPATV
# How it was run: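 Luminescence after ONE-Glo (30 min, room temperature) measured ERE-luciferase activity in VM7Luc4E2 cells treated 22 h with compound and 0.1 nM final 17beta-estradiol as stimulator.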
# [8] = qHTS assay to identify small molecule HDAC inhibitors - cell viability counter screen (AID 1259365); also: series mostly up to about 92 µM; nearly all actives have a fitted effect of over 50% in size
# How it was run: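 Counter screen in wild-type HCT-116 cells: compounds dissolved in DMSO are pin-transferred onto overnight-plated cells and left 2hr at 37C. ATP-based CellTiter-Glo luminescence then measures viable cells.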
# [9] = qHTS assay to identify small molecule agonists of the sonic hedgehog signaling (Shh) pathway - cell viability counter screen (AID 1259366); also: nearly all actives have a fitted effect of over 50% in size; also: potency is read from the fitted curve at half-maximal effect
# How it was run: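 Cells are plated at 2,000 per well and left 4hr at 37C, 5% CO2 before compound addition. After 23hr of treatment, CellTiter-Fluor reagent is added for 1hr at 37C and fluorescence is measured.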
# [10] = qHTS assay to identify small molecule agonists of the sonic hedgehog signaling (Shh) pathway (AID 1259368; calls by dose curve;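 also: NIH/3T3-derived 3T3Gli1-Luc cells carrying a stable Gli1-driven firefly luciferase reporter; series mostly up to about 92 µM; nearly all actives have a fitted effect of over 15% in size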)
# How it was run: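 Read-out: firefly luciferase luminescence from a Gli1 response element reporter stably integrated in NIH/3T3-derived 3T3Gli1-Luc cells, measured 30 min at room temperature after reagent addition. Compound exposure lasted 24 hr at 37 C, 5% CO2.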
# [11] = qHTS assay to identify small molecule antagonists of the sonic hedgehog signaling (Shh) pathway (AID 1259369; calls by dose curve; also: nearly all actives have a fitted effect of over 45% in size)
# How it was run: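 Luminescence readout: firefly Luc under Gli1 response element in 3T3Gli1-Luc cells (NIH/3T3 clone). Antagonist mode, stimulation by conditioned medium; compound exposure 24hr at 37 C, 5% CO2.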
# [12] = molecular target: Estrogen receptor beta (Homo sapiens) (UniProt Q92731); assay: qHTS assay to identify small molecule agonists of the estrogen receptor beta (ER-beta) signaling pathway (AID 1259377; active = well fitted activation curve with a large enough effect in the signal ratio in the repeat runs, not every such curve was filed as active; the % refers to the signal ratio)
# Estrogen receptor beta (Homo sapiens), sequence (Q92731 whole entry, looked up, the tested form may be a part): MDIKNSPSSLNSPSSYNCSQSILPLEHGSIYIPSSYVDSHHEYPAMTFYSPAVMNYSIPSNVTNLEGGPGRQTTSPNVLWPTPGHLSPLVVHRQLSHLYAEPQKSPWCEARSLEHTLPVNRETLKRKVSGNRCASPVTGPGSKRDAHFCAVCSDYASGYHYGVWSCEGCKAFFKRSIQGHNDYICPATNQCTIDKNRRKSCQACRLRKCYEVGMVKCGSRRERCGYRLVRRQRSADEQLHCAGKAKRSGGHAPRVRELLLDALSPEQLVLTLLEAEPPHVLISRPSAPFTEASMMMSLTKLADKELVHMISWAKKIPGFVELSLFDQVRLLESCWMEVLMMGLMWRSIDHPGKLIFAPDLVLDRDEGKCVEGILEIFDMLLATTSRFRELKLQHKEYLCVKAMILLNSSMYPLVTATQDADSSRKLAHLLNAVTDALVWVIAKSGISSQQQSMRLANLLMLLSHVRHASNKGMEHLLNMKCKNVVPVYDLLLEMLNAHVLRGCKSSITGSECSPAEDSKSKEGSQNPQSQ
# How it was run: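 Agonist mode cell assay in GripTite HEK293T cells expressing an ER-beta fusion that drives beta-lactamase from an Upstream Activator Sequence; 16 hr compound exposure at 37C, then 2 h LiveBLAzer B/G FRET substrate at room temperature, fluorescence read-out.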
# [13] = molecular target: Estrogen receptor beta (Homo sapiens) (UniProt Q92731); assay: qHTS assay to identify small molecule antagonists of the estrogen receptor beta (ER-beta) signaling pathway (AID 1259378; active = well fitted inhibition curve with a large enough effect in the signal ratio in the repeat runs, not every such curve was filed as active; the % refers to the signal ratio)
# How it was run: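 Antagonist mode: compounds added to beta-lactamase reporter HEK293T ER-beta-UAS cells stimulated with E2 (1nM final), 16 hr at 37C. LiveBLAzer B/G FRET substrate, 2 hours room temperature, fluorescence read-out.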
# [14] = qHTS assay to identify small molecule agonists of the androgen receptor (AR) signaling pathway in the presence of an antagonist - cell viability counter screen (AID 1259379);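 also: MDA-kb2 human breast cancer cells carrying an MMTV luciferase reporter; series mostly up to about 92 µM; nearly all actives have a fitted effect of over 25% in size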
# How it was run: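 Viability counter screen: CellTiter-Fluor fluorescence, measured in the same wells as the luciferase read-out. MDA-kb2 cells, 3,000/well, with nilutamide at 3.0uM final and compounds at 15 concentrations, 16 hr at 37C, 0% CO2.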
# [15] = qHTS assay to identify small molecule agonists of the estrogen receptor beta (ER-beta) signaling pathway - cell viability counter screen (AID 1259380); also: nearly all actives have a fitted effect of over 30% in size
# How it was run: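 Luminescence read-out (CellTiter-Glo, 30 min, room temp) taken in the same wells as the beta-lactamase reporter assay; ER-beta-UAS-bla HEK293T cells exposed to DMSO-dissolved compounds for 16 hr at 37C in 2% charcoal-stripped FBS medium.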
# [16] = qHTS RealTime-Glo MT Cell Viability Assay in HEK293 cells - 24 hour (AID 1224886)
# How it was run: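 Tox21 10K qHTS, HEK293, 600 cells/well, RealTime-Glo reagent co-dispensed with cells; 5 h preincubation, compound by pintool, 37 C, luminescence at 0–40 h.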
# [17] = qHTS assay to identify small molecule HDAC inhibitors (AID 1259364);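 also: wild-type HCT-116 cells with endogenous class I/II HDAC activity; top concentration of the series differs between compounds; nearly all actives have a fitted effect of over 45% in size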
# How it was run: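 HCT-116 (wild type), 1,500 cells/well, overnight; compound 2 hr 37C 5% CO2; HDAC-Glo I/II reagent 30 min RT; luminescence readout.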
# [18] = qHTS assay to identify small molecule antagonists of the sonic hedgehog signaling (Shh) pathway - cell viability counter screen (AID 1259367); also: nearly all actives have a fitted effect of over 55% in size
# How it was run: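 CellTiter-Fluor signal in conditioned medium-stimulated 3T3 Gli1-Luc cells, 23 hr compound exposure, 37C.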
# [19] = qHTS assay to identify small molecule phospholipidosis (PLD) inducers (AID 1259344; active = well fitted curve in the direction sought with a large enough effect; an effect the other way counts as inactive or inconclusive)
# How it was run: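 Accumulated phospholipid, stained red by LipidTOX during 24 h compound treatment of HepG2 cells at 37 C, is quantified from images as pit number and intensity, normalised per cell using Hoechst-stained nuclei.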
smiles,measurement,setting,value
CCC(CO)CO,Potency,[1],inactive
same,Potency,[2],inactive
same,Potency,[3],inactive
same,Potency,[4],inactive
same,Potency,[5],inactive
same,Potency,[6],inactive
same,Potency,[7],inactive
same,outcome,[8],inactive
same,Potency,[9],inactive
same,outcome,[10],inactive
same,Potency,[11],inactive
same,Potency,[12],inactive
same,outcome,[13],inactive
same,Potency,[14],inactive
same,outcome,[15],inactive
NS(=O)(=O)c1cc2c(cc1Cl)NC(C(Cl)Cl)NS2(=O)=O (stereo unspecified),Potency,[16],inactive
same,Potency,[1],inactive
same,Potency,[3],inactive
same,Potency,[4],inactive
same,Potency,[5],inactive
same,Potency,[6],inactive
same,Potency,[17],inactive
same,outcome,[8],inactive
same,Potency,[9],inactive
same,Potency,[18],inactive
same,outcome,[10],inactive
same,Potency,[11],inactive
same,Potency,[12],inactive
same,outcome,[13],inactive
same,Potency,[14],inactive
same,outcome,[15],inactive
C=C[C@@H](C)CCC=C(C)C,Potency,[16],inactive
same,Potency,[1],inactive
same,Potency,[4],inactive
same,Potency,[5],inactive
same,Potency,[6],inactive
same,Potency,[17],inactive
same,Potency,[9],inactive
same,Potency,[18],inactive
same,outcome,[10],inactive
same,Potency,[11],inactive
same,Potency,[12],inactive
same,outcome,[13],inactive
same,Potency,[14],inactive
same,outcome,[15],inactive
Nc1c(NC/C=C\COc2cc(CN3CCCCC3)ccn2)c(=O)c1=O,"activity change, negative = cytotoxicity",[16],3.04% [at 15.8 µM]
same,"activity change, negative = cytotoxicity",[1],1.9% [at 15.8 µM]
same,cytotoxicity increase,[4],-13.1% [at 15.8 µM]
same,"activity change, negative = cytotoxicity",[5],-19.8% [at 19 µM]
same,"viability change, negative = cytotoxic",[6],-4.94% [at 19 µM]
same,"activity change, negative = inhibition",[17],-4.93% [at 19 µM]
same,"activity change, negative = cytotoxicity",[8],4.37% [at 19 µM]
same,Potency,[9],5.17 µM (active)
same,activity change,[10],-1% [at 18.9 µM]
same,"activity change, negative = inhibition",[11],0.103% [at 19 µM]
same,"activity change, negative = cytotoxicity",[14],-0.565% [at 19 µM]
same,"activity change, negative = cytotoxicity",[15],1.31% [at 19 µM]
CCN1CN(CC)CN(CC)C1,Potency,[1],inactive
same,Potency,[2],inactive
same,Potency,[3],inactive
same,Potency,[4],inactive
same,Potency,[5],inactive
same,Potency,[6],inactive
same,Potency,[7],inactive
same,Potency,[17],inactive
same,Potency,[18],inactive
same,outcome,[10],inactive
same,Potency,[11],inactive
same,Potency,[12],inactive
same,outcome,[13],inactive
same,Potency,[14],inactive
same,outcome,[15],inactive
C=CCOCC(CO)(COCC=C)COCC=C,Potency,[16],inactive
same,Potency,[1],inactive
same,Potency,[4],inactive
same,Potency,[5],inactive
same,Potency,[6],inactive
same,outcome,[8],inactive
same,Potency,[9],inactive
same,Potency,[18],inactive
same,outcome,[10],inactive
same,Potency,[11],inactive
same,Potency,[12],inactive
same,outcome,[13],inactive
same,Potency,[14],inactive
same,outcome,[15],inactive
CC(C)(C)c1ccc(C=O)cc1,Potency,[16],inactive
same,Potency,[1],inactive
same,Potency,[4],inactive
same,Potency,[5],inactive
same,Potency,[7],inactive
same,Potency,[9],inactive
same,outcome,[10],inactive
same,Potency,[11],inactive
same,Potency,[12],inactive
same,outcome,[13],inactive
same,Potency,[14],inactive
same,outcome,[15],inactive
NS(=O)(=O)c1cc2c(cc1Cl)NC(CC1CCCC1)NS2(=O)=O (stereo unspecified),Potency,[16],inactive
same,Potency,[1],inactive
same,Potency,[3],inactive
same,Potency,[5],inactive
same,outcome,[19],inactive
same,Potency,[17],inactive
same,Potency,[9],inactive
same,Potency,[18],inactive
same,outcome,[10],inactive
same,Potency,[11],inactive
same,Potency,[12],inactive
same,outcome,[13],inactive
same,outcome,[15],inactive
